Results taken from PubChem BioAssay (NCI).
Compounds without any hit were thinned out: in the full panel of roughly 83,000, 20% have a hit.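 96-well plates, one dose, 48 hours. Percent growth reported; active if below 10.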 Unmarked numbers belong to inactive results. Calls of active or inactive are those of the source.

Tested on: NCI-H23 lung
Experiment: NCI-60 one-dose screen, 48 h (100 = growth as untreated, 0 = no growth, -100 = all killed)
Settings: 10 µM unless noted

Structure (SMILES)	growth
CCOC(=O)c1ccccc1NC(c1ccccc1)c1ccc2cccnc2c1O (stereo not given)	30.3%
O=S(=O)(NCCCNc1nccc(-c2c(-c3ccc(O)cc3)nc3sccn23)n1)c1ccc(F)cc1	1.81% (active)
C=CCc1cc(Cl)cc2c(OC(C)=O)c(C(C)=O)c(-c3ccccc3)nc12	91.8%
NC(=O)c1cccc(N2Cc3ccccc3OC3=C2C(=O)c2c(O)ccc(O)c2C3=O)c1	6.02% (active)
Cc1cccc(NC(=O)c2sc3nc4c(cc3c2N)CCC4)c1C	36%
COc1ccc(/C=C2\CCCC3=C2NC(C)=NC3c2ccc(OC)c(OC)c2)cc1OC (stereo not given)	29.1%
COc1cc(NS(C)(=O)=O)ccc1Nc1c2ccc([N+](=O)[O-])cc2nc2c(C)cccc12	-0.0901% (active)
CC/C=C\C[C@H](O)C/C=C1/C(=O)C(Cl)=C[C@@H]1C/C=C\CCCC(=O)O	70.2%
CCC(=O)Oc1cc(/C=C/C(=O)O[C@H]2C[C@H]3CN4CCc5c([nH]c6cc(OC)ccc56)[C@@H]4C[C@@H]3[C@@H](C(=O)OC)[C@@H]2OC)ccc1OC	86.7%
Nc1ccccc1C#C/C=C\C#Cc1cccc(O)c1	97.3%
O=C(CSc1nc(-c2ccc(Cl)cc2)cn1-c1ccc(Cl)cc1)c1ccc(Br)cc1	77.1%
COC(=O)CCCCCN=Cc1c(O)c(O)c(C(C)C)c2cc(C)c(-c3c(C)cc4c(C(C)C)c(O)c(O)c(C=NCCCCCC(=O)OC)c4c3O)c(O)c12	19.3%
C=CCOc1cccc(/C=C/C(=O)c2sc(Nc3cccnc3)nc2C)c1	94.1%
CC(=O)Nc1nc(C(=O)N2N=C(C)/C(=C/c3cccs3)C2=O)cs1	107%
COc1cc(C2C=C(C)N=C3SC(C)=NN32)cc(OC)c1OC (stereo not given)	94.8%
COc1cc(C2C=C(C)N=C3SC=CN32)cc(OC)c1OC (stereo not given)	108%
CC/C=C\C/C=C\C[C@H]1C/C=C2/C(=O)C=C[C@H]2C/C=C\CCC(=O)O1	7.93% (active)
COc1ccc(C2=NN(c3ccc(S(N)(=O)=O)cc3)C(c3cn(-c4ccccc4)nc3-c3ccc(Cl)cc3)C2)cc1 (stereo not given)	93.9%
O=C(CCCn1c2c(sc3ccccc32)c(=O)n2nnc(-c3ccccc3)c12)NCCc1cnc[nH]1	23.4%

Structure (SMILES)	growth
CCOC(=O)C1=C(CSC(=S)N(C2CCCCC2)C2CCCCC2)N(C)C(=O)NC1c1ccccc1 (stereo not given)	76.5%
COc1cccc(-c2nc3sccn3c2-c2ccnc(NCCNS(=O)(=O)c3ccccc3)n2)c1	65.8%
COC(=O)c1ccc2nc(-c3cc4ccccc4n3C)n(CCCCOc3cc4c(cc3OC)C(=O)N3CCC[C@H]3C=N4)c2c1	7.22% (active)
CCn1cc(C(=O)O)c(=O)c2cc(F)c(N3CCN(S(=O)(=O)c4ccc(Cl)cc4Cl)CC3)cc21	-3.58% (active)
CN(C)c1nc(N)c(N=O)c(N)n1	107%
COc1cc(C(=O)/C=C/c2cc(C(=O)c3cc(OC)c(OC)c(OC)c3)ccc2OC)ccc1N	-29.8% (active)
COc1ccc(C2CC(c3cccs3)=NN2c2ccc(S(=O)(=O)NC(=O)Nc3ccc(C)cc3)cc2)cc1 (stereo not given)	98.5%
COc1cccc(/C=C2\SC(N3CCN(c4ccccn4)CC3)=NC2=O)c1	95.5%
Nc1nc(N)c2nc(CNc3ccc(C(=O)CC(CCC(=O)O)C(=O)O)cc3)cnc2n1 (stereo not given)	31.4%
Cc1ccc2nc(SCn3nnc4ccccc4c3=O)[nH]c2c1	100%
O=C1Nc2cc(Cl)ccc2Oc2cc(Oc3ccccc3)ccc21	54.8%
OC1CC2c3ccccc3C1c1ccccc12 (stereo not given)	101%
N#Cc1ncc(-c2ccc(F)c(F)c2F)c(NC2CCCCCC2)n1	88.1%
CC(C)(C)c1ccc(S(=O)(=O)Oc2ccc3c4c(c(=O)oc3c2)CCCCC4)cc1	43%
CC(Cc1nnc(SCC(=O)Nc2ccc(I)cc2)n1N)c1ccccc1 (stereo not given)	99.8%
CCN(Cc1ccc(CN(CC)C(=O)C(Cl)(Cl)Cl)cc1)C(=O)C(Cl)(Cl)Cl	67.6%
NC(=O)NC(=O)/C=C/C(=O)OCCCl	111%
CC(=O)OCC1OC(OCC2OC(OC(C)=O)C(OC(C)=O)C(OC(C)=O)C2OC(C)=O)C(OC(C)=O)C(OC(C)=O)C1OC(C)=O (stereo not given)	103%
O=C1c2ccccc2C(=O)c2c1oc1oc3c(c(=O)c21)c(=O)n(-c1ccccc1)c1ccccc31	38.2%

Tested on: NCI-H226 lung
Experiment: as above
Settings: 10 µM unless noted

Structure (SMILES)	growth
CCOC(=O)c1ccccc1NC(c1ccccc1)c1ccc2cccnc2c1O (stereo not given)	7.15% (active)
O=S(=O)(NCCCNc1nccc(-c2c(-c3ccc(O)cc3)nc3sccn23)n1)c1ccc(F)cc1	3.13% (active)
C=CCc1cc(Cl)cc2c(OC(C)=O)c(C(C)=O)c(-c3ccccc3)nc12	103%
NC(=O)c1cccc(N2Cc3ccccc3OC3=C2C(=O)c2c(O)ccc(O)c2C3=O)c1	0.769% (active)
Cc1cccc(NC(=O)c2sc3nc4c(cc3c2N)CCC4)c1C	43.7%
COc1ccc(/C=C2\CCCC3=C2NC(C)=NC3c2ccc(OC)c(OC)c2)cc1OC (stereo not given)	-22.4% (active)
COc1cc(NS(C)(=O)=O)ccc1Nc1c2ccc([N+](=O)[O-])cc2nc2c(C)cccc12	-23.6% (active)
CC/C=C\C[C@H](O)C/C=C1/C(=O)C(Cl)=C[C@@H]1C/C=C\CCCC(=O)O	89.6%
CCC(=O)Oc1cc(/C=C/C(=O)O[C@H]2C[C@H]3CN4CCc5c([nH]c6cc(OC)ccc56)[C@@H]4C[C@@H]3[C@@H](C(=O)OC)[C@@H]2OC)ccc1OC	67%
Nc1ccccc1C#C/C=C\C#Cc1cccc(O)c1	95.4%
O=C(CSc1nc(-c2ccc(Cl)cc2)cn1-c1ccc(Cl)cc1)c1ccc(Br)cc1	68.4%
COC(=O)CCCCCN=Cc1c(O)c(O)c(C(C)C)c2cc(C)c(-c3c(C)cc4c(C(C)C)c(O)c(O)c(C=NCCCCCC(=O)OC)c4c3O)c(O)c12	54.9%
C=CCOc1cccc(/C=C/C(=O)c2sc(Nc3cccnc3)nc2C)c1	86.1%
CC(=O)Nc1nc(C(=O)N2N=C(C)/C(=C/c3cccs3)C2=O)cs1	101%
COc1cc(C2C=C(C)N=C3SC(C)=NN32)cc(OC)c1OC (stereo not given)	107%
COc1cc(C2C=C(C)N=C3SC=CN32)cc(OC)c1OC (stereo not given)	103%
CC/C=C\C/C=C\C[C@H]1C/C=C2/C(=O)C=C[C@H]2C/C=C\CCC(=O)O1	-5.58% (active)
COc1ccc(C2=NN(c3ccc(S(N)(=O)=O)cc3)C(c3cn(-c4ccccc4)nc3-c3ccc(Cl)cc3)C2)cc1 (stereo not given)	101%
CCOC(=O)C1=C(CSC(=S)N(C2CCCCC2)C2CCCCC2)N(C)C(=O)NC1c1ccccc1 (stereo not given)	58.8%

Structure (SMILES)	growth
COc1cccc(-c2nc3sccn3c2-c2ccnc(NCCNS(=O)(=O)c3ccccc3)n2)c1	43.1%
COC(=O)c1ccc2nc(-c3cc4ccccc4n3C)n(CCCCOc3cc4c(cc3OC)C(=O)N3CCC[C@H]3C=N4)c2c1	-31.8% (active)
CCn1cc(C(=O)O)c(=O)c2cc(F)c(N3CCN(S(=O)(=O)c4ccc(Cl)cc4Cl)CC3)cc21	13.1%
CN(C)c1nc(N)c(N=O)c(N)n1	112%
COc1cc(C(=O)/C=C/c2cc(C(=O)c3cc(OC)c(OC)c(OC)c3)ccc2OC)ccc1N	-38.7% (active)
COc1ccc(C2CC(c3cccs3)=NN2c2ccc(S(=O)(=O)NC(=O)Nc3ccc(C)cc3)cc2)cc1 (stereo not given)	110%
COc1cccc(/C=C2\SC(N3CCN(c4ccccn4)CC3)=NC2=O)c1	108%
Nc1nc(N)c2nc(CNc3ccc(C(=O)CC(CCC(=O)O)C(=O)O)cc3)cnc2n1 (stereo not given)	38.2%
Cc1ccc2nc(SCn3nnc4ccccc4c3=O)[nH]c2c1	110%
O=C1Nc2cc(Cl)ccc2Oc2cc(Oc3ccccc3)ccc21	72.3%
OC1CC2c3ccccc3C1c1ccccc12 (stereo not given)	106%
N#Cc1ncc(-c2ccc(F)c(F)c2F)c(NC2CCCCCC2)n1	93.8%
CC(C)(C)c1ccc(S(=O)(=O)Oc2ccc3c4c(c(=O)oc3c2)CCCCC4)cc1	56.7%
CC(Cc1nnc(SCC(=O)Nc2ccc(I)cc2)n1N)c1ccccc1 (stereo not given)	87.2%
CCN(Cc1ccc(CN(CC)C(=O)C(Cl)(Cl)Cl)cc1)C(=O)C(Cl)(Cl)Cl	83.9%
NC(=O)NC(=O)/C=C/C(=O)OCCCl	98.2%
CC(=O)OCC1OC(OCC2OC(OC(C)=O)C(OC(C)=O)C(OC(C)=O)C2OC(C)=O)C(OC(C)=O)C(OC(C)=O)C1OC(C)=O (stereo not given)	83.1%
O=C1c2ccccc2C(=O)c2c1oc1oc3c(c(=O)c21)c(=O)n(-c1ccccc1)c1ccccc31	86.3%
